Most compounds without a hit are left out; they make up all but 3.5% or so of the library.
Anthrax LF prot – Bacillus anthracis LF protease inhibitors, primary screen, biochemical, multiplex microsphere, MLPCN library; multiplex microsphere protease cleavage assay; 360,000 tested, 0.12% active; AID 588501, 2011; inhibition, % at 10 µM; Lethal factor (Bacillus anthracis), P15917; further: plate controls were buffer without enzyme for full effect and enzyme alone for no effect
Target sequence (P15917 whole entry, looked up): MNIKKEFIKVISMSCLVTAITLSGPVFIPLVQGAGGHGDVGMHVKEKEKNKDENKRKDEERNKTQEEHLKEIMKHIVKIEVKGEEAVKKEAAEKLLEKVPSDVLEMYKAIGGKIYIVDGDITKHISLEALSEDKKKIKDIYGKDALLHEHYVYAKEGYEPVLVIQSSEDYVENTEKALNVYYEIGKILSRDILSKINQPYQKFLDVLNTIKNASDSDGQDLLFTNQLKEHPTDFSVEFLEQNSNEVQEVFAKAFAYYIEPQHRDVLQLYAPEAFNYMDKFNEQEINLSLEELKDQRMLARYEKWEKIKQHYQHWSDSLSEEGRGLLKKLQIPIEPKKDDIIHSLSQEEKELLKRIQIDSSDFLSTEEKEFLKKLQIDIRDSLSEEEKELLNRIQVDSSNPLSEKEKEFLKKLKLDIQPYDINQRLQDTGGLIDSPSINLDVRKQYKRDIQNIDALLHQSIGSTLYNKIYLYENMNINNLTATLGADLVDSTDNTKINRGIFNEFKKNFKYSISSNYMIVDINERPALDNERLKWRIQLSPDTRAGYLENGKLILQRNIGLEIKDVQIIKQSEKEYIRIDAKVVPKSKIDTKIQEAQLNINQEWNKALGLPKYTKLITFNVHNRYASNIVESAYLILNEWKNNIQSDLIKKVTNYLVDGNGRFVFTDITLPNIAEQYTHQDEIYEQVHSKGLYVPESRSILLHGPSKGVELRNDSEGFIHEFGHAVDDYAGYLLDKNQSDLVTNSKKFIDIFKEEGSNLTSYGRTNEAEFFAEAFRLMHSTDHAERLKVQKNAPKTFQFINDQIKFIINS
Bead autofluor – counter-screen for toxin protease inhibitors: compound fluorescence. fluorescence intensity (test concentration not listed). AID 624483. 360,000 tested, 3.1% active. compound autofluorescence counterscreen, microsphere flow cytometry; hits give high values; in the data active means fluorescence intensity above about 16000; inconclusive means no clear call, values can overlap the other calls
BoNT-F LC inh – BoNT/F light chain protease inhibitors, primary screen, biochemical, flow cytometry, MLPCN library. Botulinum neurotoxin type F light chain protease (Clostridium botulinum). inhibition, % at 10 µM. 360,000 tested, 0.22% active. Multiplex microsphere protease cleavage assay; in the data active means inhibition above about 35%, passing the limit was not always enough; inconclusive means no clear call, values can overlap the other calls; further: plate controls were buffer without enzyme for full effect and enzyme alone for no effect
BoNT-A LC inh2 – BoNT/A light chain protease inhibitors, primary screen, biochemical, flow cytometry, MLPCN library. multiplex microsphere protease substrate cleavage. inhibition, % at 10 µM. Botulinum neurotoxin type A light chain protease (Clostridium botulinum A str. ATCC 3502). 360,000 tested, 0.17% active. AID 588499, 2011; further: plate controls were buffer without enzyme for full effect and enzyme alone for no effect
Active calls of the source: *; ? = inconclusive. Unless noted, no stated cut-off is given here; in the data, active means inhibition above about 30%; inconclusive means no clear call, values can overlap the other calls; inactive means below that.

SMILES	Anthrax LF prot	Bead autofluor	BoNT-F LC inh	BoNT-A LC inh2
Cc1cc(S(=O)(=O)NCCN(C)C)c(C)s1	-0.5	22830*	1.0	0.3
Cc1ccc(NC(=O)c2ccc(C)cc2)cc1	-3.5	4318	-8.7	-0.4
Cc1ccc(C(=O)Nc2ccc3c(c2)nc2n3CCSC2)cc1	5.2	23988*	3.5	1.7
COc1ccc(Cl)cc1-c1noc([C@@H]2O[C@H](CO)[C@H](O)[C@H](O)[C@H]2O)n1	-4.8	3202	-5.3	-1.1
Cc1ccc(NC(=O)CSc2nnc(NC(=O)CN3CCOCC3)s2)cc1	-2.5	16377*	4.8	0.5
Cc1ccc(C)c(N2CCN(C(=O)c3cc4sccc4n3C)CC2)c1	-1.1	22451*	-11.3	?
Cc1ccc(Cn2c(C(=O)NCCCN3CCOCC3)cc3sccc32)cc1	-4.6	24158*	-2.8	-1.8
Cc1cccc(Cn2c(NCCO)nc3c2c(=O)n(C)c(=O)n3C)c1	-2.0	6820	-3.5	1.1
COC(=O)c1ccc2nc(-c3ccc(F)cc3)c(Cc3ccsc3)n2c1	-1.7	6838	-5.4	2.0
O=C(CSc1nc2cc(Cl)ccc2o1)NCCc1ccccc1	-0.1	19890*	-3.7	-1.2
Cc1nc2ncccn2c1-c1csc(Nc2ccccc2)n1	0.5	2512	37.7*	3.7
C[C@H](CO)N1C[C@H](C)[C@@H](CN(C)Cc2ccccn2)Oc2ncc(-c3ccccc3)cc2C1=O	-6.2	2954	-4.9	-0.2
CC(C)C[C@@H](CN)NC(=O)c1nc[nH]c1C(=O)N[C@@H](C)C(=O)CNC[C@H](C)NC(=O)c1nc[nH]c1C(=O)N[C@@H](CC(C)C)C(=O)O	-5.6	3693	-5.2	-0.3
O=C(NCc1ccccc1)N[C@@H](Cc1ccccc1)C(=O)O	-3.1	16799*	-5.2	?
COc1ccccc1OCC(=O)Nc1ccncc1	-8.5	3929	?	3.1
C[C@H](N)c1nnc(SCc2c(Cl)cccc2Cl)o1	12.5	9009	1.6	1.8
COc1cc(/C=C/CN2CCC(C(=O)NC(c3ccc(F)cc3)c3ccc4ccccc4n3)CC2)ccc1OC(C)=O (stereo unspecified)	-11.1	3879	-11.5	-0.5
Cc1c(Cl)cccc1N1C(=O)c2ccccc2C1=O	-3.5	25160*	-7.1	?
CCOC(=O)c1cc(=O)n(Cc2ccccc2C)c2ccccc12	-1.3	20854*	0.2	-0.3
CC(C)N1CCCC(C)(C(=O)Nc2nc3ccccc3[nH]2)C1 (stereo unspecified)	-7.7	2806	-17.7	-0.7
CCOc1ccc(/C=N/NC(=O)c2nnn(-c3nonc3N)c2COc2ccc(F)cc2)cc1	-13.9	3360	?	-4.3
CCOc1ccc(C(=S)NC2CCCCC2)cc1	-3.8	20072*	2.0	?
COc1ccc(CCNC(=O)CCC(=O)Nc2ccc3nc(N4CCN(C)CC4)cc(C)c3c2)cc1OC	-4.0	3954	1.6	-0.1
O=C(CSc1nnc2ccccn12)Nc1ccccc1[N+](=O)[O-]	-5.3	3713	-0.8	-0.2
COc1ccc(C(=O)NCC23C=CC(O2)C2C(=O)N(Cc4ccccc4)C(=O)C23)cc1 (stereo unspecified)	1.9	19591*	0.4	?
SMILES	Anthrax LF prot	Bead autofluor	BoNT-F LC inh	BoNT-A LC inh2
C=CCn1c(O)c(C(CC)=NCCc2ccccc2)c(=O)[nH]c1=O	-0.4	22909*	-1.7	?
COc1ccccc1N1CCN(c2cc(=O)n(-c3ccc(Br)cc3)c(=O)[nH]2)CC1	-2.1	21225*	9.6	5.8
O=C(CSc1nc2ccccc2c(=O)n1CC1CCCO1)N1CCN(c2ccccc2)CC1 (stereo unspecified)	-0.8	21377*	2.1	2.4
Cc1cc(S(=O)(=O)NCc2ccc(S(N)(=O)=O)cc2)c(C)s1	-2.0	21825*	-1.8	2.6
Cc1[nH]n(C(N)=S)c(=O)c1N=Nc1ccc(S(=O)(=O)N2CCCCCC2)cc1	-3.0	21910*	-11.9	?
O=C(CCC(=O)OCC(=O)c1ccc(Br)cc1)Nc1ccc(Br)c2cccnc12	-8.5	18928*	2.9	2.7
COCCCNC(=O)C[C@H]1C[C@H](C(=O)N2CCCCC2)[C@@]2(CCc3ccccc3)c3[nH]c4cc(CCC(=O)N(C)C)ccc4c3CCN2C1=O	-4.1	4006	-3.0	-0.3
CCC(=O)CN(Cc1cc(OC)ccc1OC)S(=O)(=O)c1ccccc1Br	-3.9	4036	-0.4	-0.3
COc1ccc(NC2CCCN(C(=O)c3ccc4[nH]c(C)c(C)c4c3)C2)cc1OC (stereo unspecified)	-1.9	5287	-8.1	-1.7
CC/C(O)=C(/C#N)c1nnc2n1CCCCC2	-2.8	5992	-4.1	-1.5
CC(=O)NC1(C(F)(F)F)C(=O)N(Cc2ccccc2)C2=C1C(=O)CC(C)(C)C2 (stereo unspecified)	6.7	10263	-1.6	-0.1
Cc1ccc(N2CCN(CCc3nc4cc(NC(=O)c5ccco5)ccc4n3C)CC2)cc1	-5.6	24375*	-3.8	-2.1
CCOC(=O)C1=C(C)NC(C)=C(C(=O)OCC)C1c1cccc(C)n1	2.6	6096	-4.6	-0.2
Cc1ccc(/C=C2/SC(=S)N(C3CCCCC3)C2=O)o1	24.5	3828	26.2	38.6*
COc1ccc(OC)c(NC(=O)CC2SC(=Nc3ccccc3)N(CCc3ccccn3)C2=O)c1 (stereo unspecified)	-1.0	2027	-3.6	1.1
Cc1ccc2nc(/C(C#N)=C\c3ccc(N4CCOCC4)o3)[nH]c2c1	-2.5	13254	110.1*	-4.2
CCN1C(=O)c2cccc3c(NS(=O)(=O)c4ccc(NC(C)=O)cc4)ccc1c23	?	?	5.8	?
CC(C)[C@H](N)c1nnc(SCc2ccc(Cl)cc2)o1	-4.7	25032*	-5.2	-2.0
O=C1CC=Nc2ccc([N+](=O)[O-])cc21	-3.2	3530	-4.8	0.3
NC(N)=NCCCS(=O)(=O)Nc1ccc(Nc2c3ccccc3nc3cc([N+](=O)[O-])ccc23)cc1	-14.5	3335	-26.5	-0.1
CCCC(=O)N1CCC1(C)C(=O)NS(=O)(=O)c1ccc(C(C)(C)C)cc1 (stereo unspecified)	-1.1	3763	-3.9	-0.2
CCN1CCN(C(=O)c2ccc3c(=O)n(Cc4ccccc4OC)c(=S)[nH]c3c2)CC1	-4.9	18735*	7.1	6.7
Cc1ccccc1C(=O)N/N=C/c1ccncc1	-2.0	19987*	-0.8	?
CC1CCN(C(=O)c2[nH]cnc2C(=O)Nc2ccc(Cl)cc2)CC1	-2.6	3980	1.3	-0.2
CCCC(=O)N1CCC1(C)C(=O)NS(=O)(=O)c1cccs1 (stereo unspecified)	-30.7	3098	-75.9	0.2
COCCNC(=O)c1ccccc1-c1ccccc1C(=O)O	1.4	2182	-8.0	-0.2
O=C(NC1(C(F)(F)F)NC(=O)N(Cc2ccco2)C1=O)c1cccs1 (stereo unspecified)	-0.3	20774*	8.1	4.8
O=C(c1cccc2c1-c1ccccc1/C2=N/O)N1CCCCC1	3.0	20508*	-2.8	?
COCCNC(=O)c1c(NC(=O)c2ccco2)n(Cc2ccccc2)c2nc3ccccc3nc12	5.4	3129	8.3	12.3
FC(F)(F)c1cccc(Cn2nnnc2-c2cccc(C(F)(F)F)c2)c1	-0.2	24655*	-8.4	?

Compound activity: PubChem BioAssay, NMMLSC
